In PubChem BioAssay AID696 (Sanford-Burnham Center for Chemical Genomics, 2007):
Among all 96,000 compounds or so, about 1,200 (1.2%) were called active. The list comes from a sample in which actives are over-represented; it also holds similar structures and randomly drawn compounds. Values without a mark were called inactive. Cut-off read from the data, not from the text of the source: active = activation fold above about 2; inactive = the rest.

target: Alkaline phosphatase, placental type (Homo sapiens) (UniProt P05187); assay: PLAP enzyme activators, biochemical, luminescence, HTS (AID 696); conditions: purified PLAP enzyme, luminescent substrate read-out; at 20 µM; active compounds read high
Sequence (P05187 whole entry, looked up): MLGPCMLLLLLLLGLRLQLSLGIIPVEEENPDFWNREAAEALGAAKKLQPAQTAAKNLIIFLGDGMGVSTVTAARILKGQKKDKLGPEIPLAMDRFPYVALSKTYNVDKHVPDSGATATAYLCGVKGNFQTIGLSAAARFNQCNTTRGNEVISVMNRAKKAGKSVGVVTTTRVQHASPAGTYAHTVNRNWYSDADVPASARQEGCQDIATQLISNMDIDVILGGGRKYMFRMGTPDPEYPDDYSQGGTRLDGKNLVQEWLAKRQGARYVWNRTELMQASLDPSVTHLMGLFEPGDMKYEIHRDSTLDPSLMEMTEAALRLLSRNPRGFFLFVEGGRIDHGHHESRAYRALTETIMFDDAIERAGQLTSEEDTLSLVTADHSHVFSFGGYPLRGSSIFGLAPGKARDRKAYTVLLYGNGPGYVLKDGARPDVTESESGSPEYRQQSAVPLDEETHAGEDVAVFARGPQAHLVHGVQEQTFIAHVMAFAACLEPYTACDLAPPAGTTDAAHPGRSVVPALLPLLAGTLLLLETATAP

Compared with `CCOC(=O)c1c(N)n(CCN2CCOCC2)c2nc3ccccc3nc12`, `CCOC(=O)c1c(N)n(Cc2ccccc2)c2nc3ccccc3nc12` is lower in activation fold: 1.1 for the first, 0.9 for the second.

First: Nc1ccc(C(=O)N/N=C2/CN3CCC2CC3)cc1
Second: CCOc1ccc(C2SCC(=O)Nc3c2c(C)nn3C2CCOC(C)(C)C2)cc1 (stereo not given)
The activation fold of the first is lower: 0.9 for the first, 1.5 for the second.

With `COc1cc(Cn2c(N)c(C(=O)NCc3ccco3)c3nc4ccccc4nc32)cc(OC)c1OC` the activation fold was 2.1 (active).
